Test results from article PMC4336329 (PLoS ONE, 2015).
Screen size: about 310,000 compounds; about 14,000 (4.5%) showed an effect of 50% or more. The effect is printed as a negative number. The sample as a whole holds a higher share of strong results than the screen did.

Biological target: human ether-à-go-go-related gene (hERG) potassium channel (human, UniProt Q12809)
Assay: primary screen, population patch clamp on CHO cells stably expressing hERG; higher = less effect of the substance
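Also: peak tail current of the secondary pulse compared with the same well before compound.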

Chain of human ether-à-go-go-related gene (hERG) potassium channel (Q12809 whole entry, looked up): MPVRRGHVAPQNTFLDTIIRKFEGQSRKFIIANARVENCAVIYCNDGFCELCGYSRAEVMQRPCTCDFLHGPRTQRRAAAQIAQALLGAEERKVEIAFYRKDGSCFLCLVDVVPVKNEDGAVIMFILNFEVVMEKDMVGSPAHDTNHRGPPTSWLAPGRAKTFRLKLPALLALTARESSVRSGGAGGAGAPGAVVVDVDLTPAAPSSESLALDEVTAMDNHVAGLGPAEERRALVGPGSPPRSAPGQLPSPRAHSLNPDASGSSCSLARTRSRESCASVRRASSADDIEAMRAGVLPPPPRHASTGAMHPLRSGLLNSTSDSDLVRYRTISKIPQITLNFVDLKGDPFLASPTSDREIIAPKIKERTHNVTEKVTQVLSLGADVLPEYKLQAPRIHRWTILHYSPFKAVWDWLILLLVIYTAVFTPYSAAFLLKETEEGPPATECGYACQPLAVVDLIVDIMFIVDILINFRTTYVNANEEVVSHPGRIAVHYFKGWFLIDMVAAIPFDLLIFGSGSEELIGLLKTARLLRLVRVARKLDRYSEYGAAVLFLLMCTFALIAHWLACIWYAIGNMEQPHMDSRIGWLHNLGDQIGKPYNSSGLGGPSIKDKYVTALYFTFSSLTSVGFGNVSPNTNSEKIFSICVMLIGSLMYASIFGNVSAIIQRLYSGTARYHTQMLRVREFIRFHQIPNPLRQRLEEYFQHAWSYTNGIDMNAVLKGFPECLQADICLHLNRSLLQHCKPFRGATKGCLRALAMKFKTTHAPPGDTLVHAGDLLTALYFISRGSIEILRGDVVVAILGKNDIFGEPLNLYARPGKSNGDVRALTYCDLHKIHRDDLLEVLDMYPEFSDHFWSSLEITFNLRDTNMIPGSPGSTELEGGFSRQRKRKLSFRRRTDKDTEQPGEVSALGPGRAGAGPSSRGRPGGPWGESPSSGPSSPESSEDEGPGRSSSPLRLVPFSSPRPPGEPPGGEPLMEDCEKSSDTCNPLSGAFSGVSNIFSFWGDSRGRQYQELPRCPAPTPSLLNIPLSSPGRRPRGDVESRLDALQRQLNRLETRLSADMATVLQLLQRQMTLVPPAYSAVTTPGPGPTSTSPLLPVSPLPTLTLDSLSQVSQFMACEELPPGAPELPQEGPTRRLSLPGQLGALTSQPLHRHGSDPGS

Row | SMILES | hERG current change (%, negative = inhibition) at 10uM
1 | CCOC(=O)C1=C(c2ccccc2)NC(N)=NC1c1ccc(OCc2ccc(Cl)cc2)c(OC)c1 (stereo not shown) | -36.8%
2 | Cc1cc(NC(=O)COc2ccccc2C)ccc1NC(=O)c1cccs1 | 0.541%
3 | N#Cc1c(-c2ccccc2)cc(-c2ccccc2)nc1SCCC(=O)O | 18.4%
4 | COc1ccc(Cn2c(=S)[nH]c3cc(C(=O)N4CCCCC4)ccc3c2=O)cc1 | 13.3%
5 | CC(Sc1nnc(-c2ccc(OC(F)F)cc2)n1N)C(=O)NCC1CCCO1 (stereo not shown) | -24.2%
6 | CC(C)CCCN1C(Nc2ccccc2)=NC[C@@H]1Cc1ccccc1 | -62.3%
7 | NC(=O)Cn1cc(C(=O)c2cccs2)c2ccccc21 | -2.95%
8 | CN(C)c1ccc(S(=O)(=O)N2CCCCC2)cc1NC(=O)CN1C(=O)NC2(CCCC2)C1=O | 8.25%
9 | N#Cc1cccnc1N1CCN(C(=O)c2cccc3c2C(=O)c2ccc(Cl)cc2S3(=O)=O)CC1 | -56.6%
10 | Cl.Fc1ccc(-c2ccc(CNCc3ccccn3)o2)cc1 | -25.4%
11 | CCCCc1n[nH]c2c1/C(=N/O)CC(c1ccccc1)C2 (stereo not shown) | 8.46%
12 | Cc1cccc(C(=O)NC2CC3CCCC(C2)N3S(=O)(=O)c2ccccc2)c1 (stereo not shown) | -77.2%
13 | O=[N+]([O-])c1ccc(-c2c(-c3ccccc3)ncc3cc(F)ccc23)cc1 | 1.58%
14 | CC(C)C(NC(=O)c1ccc2c(c1)OCO2)C(=O)N/N=C\c1ccco1 (stereo not shown) | 2.3%
15 | COC(=O)C1=C(c2ccc(S(C)(=O)=O)cc2)C[C@@H]2CC[C@H]1N2C(=O)NCc1cccc2ccccc12 | -61.6%
16 | COc1ccc(CCN2C(=O)C3C4CC(C5C(C(N)=O)=NOC45)C3C2=O)cc1OC (stereo not shown) | -2.12%
17 | COc1ccc(-n2cnnc2SCC(=O)Nc2cccc(S(=O)(=O)N3CCCCC3)c2)cc1 | -18.5%
18 | O=C(CN1C(=O)c2cccc3cccc1c23)NCc1ccc2c(c1)OCO2 | -13.2%
19 | C/C(=N\NC(=O)c1cc(-c2ccc(O)cc2)nc2ccccc12)c1cccnc1 | 11.7%
20 | O/N=C1\CCCc2c1nc(-c1ccccc1F)n2O | 26.1%
21 | CN1CCN(c2ccc(S(=O)(=O)N3CCCCC3)cc2NC(=O)COc2ccc([N+](=O)[O-])cc2)CC1 | -34.3%
22 | COc1ccc(-c2nc(CN3CCN(C(=O)c4ccco4)CC3)c(C)o2)c(OC)c1C | -18%
23 | NC(=O)CC(NC(=O)c1ccccc1)c1ccc(NC2CCN(Cc3ccccc3)CC2)c([N+](=O)[O-])c1 (stereo not shown) | 1.08%
24 | CN(C)S(=O)(=O)c1cccc(NC(=O)COC(=O)CNC(=O)c2cccc([N+](=O)[O-])c2)c1 | -39.6%
25 | O=C(C1CC(=O)N(c2ccc(F)cc2)C1)N1CCOCC1 (stereo not shown) | 1.27%
26 | COc1ccc(CCNC(=O)C2CCN(C(=O)c3ccc([N+](=O)[O-])cc3)CC2)cc1 | -65.6%
27 | CC(C)(C)[C@H]1C=C(C(=O)N2CCN(Cc3ccc4c(c3)OCO4)CC2)O[C@@H](OCc2ccc(CO)cc2)C1 | -33.7%
28 | Cc1nc2cc(C(=O)O)ccc2s1 | 5.41%

Row | SMILES | hERG current change (%, negative = inhibition) at 10uM
29 | CN1/C(=C/C=C(C#N)C#N)C=Cc2ccccc21 | 11.5%
30 | O=C(O)C1(P(=O)(c2ccccc2)c2ccccc2)CCC1 | -3.46%
31 | COc1ccc(CNc2nc3ccccc3n2CCN2CCCCC2)cc1 | -59.7%
32 | COCCn1c(SCC(=O)Nc2ccc(S(=O)(=O)N3CCOCC3)cc2)nc2ccccc21 | -58.8%
33 | COc1ccc(NC(=O)COc2ccc(CNCCCN3CCOCC3)cc2OC)cc1.Cl | 0.185%
34 | COc1cc(/C=N/NC(=O)c2ccncc2)ccc1OC(=O)c1ccccc1Cl | -50.8%
35 | O=C(Nc1ccccc1)c1cc(S(=O)(=O)Nc2cccnc2)ccc1Cl | -3.06%
36 | CC(/C=N/NC(=O)Cn1cnc2c1c(=O)n(C)c(=O)n2C)=C\c1ccco1 | -10.2%
37 | Cc1ccc(C2=NCCn3c2c2ccc(C(F)(F)F)cc2[n+]3[O-])cc1 | -26.2%
38 | COc1ccc(OC)c(CCNC(=O)C(C)n2nc(C)c3c(C)n(-c4ccccc4)nc3c2=O)c1 (stereo not shown) | -0.756%
39 | Cc1ccccc1NC1=NCC(c2ccc([N+](=O)[O-])cc2)S1 (stereo not shown) | -44.9%
40 | CCCCNc1nc(CC)c2c(c1C#N)CCCC2 | 8.24%
41 | COc1ccc(C2N(C(=O)CN3CCCC3)CCCN2S(=O)(=O)c2ccccc2)cc1 (stereo not shown) | -15.8%
42 | COc1ccc(NS(=O)(=O)c2cccc(C(=O)NC3CCN(Cc4ccccc4)CC3)c2)cc1 | -46.7%
43 | COc1ccccc1NC(=O)c1ccc(NC(=O)CN2CCCC2)cc1 | -34.2%
44 | O=C(CN1CCN(Cc2ccc(F)cc2)CC1)Nc1nc2ccccc2s1 | -69.3%
45 | CS(=O)(=O)c1ccc(Cl)c(NC(=O)CSc2nc3ccccc3c(=O)n2CCCN2CCOCC2)c1 | -47.7%
46 | Cc1ccccc1S(=O)(=O)N1CC(C(=O)O)=CC[C@H]1c1ccc(Cl)cc1 | 15.8%
47 | CSc1ccc(S(=O)(=O)N(CC(=O)NCc2ccccn2)c2ccc(C)cc2)cc1 | -59.3%
48 | CCOC(=O)C1(Cc2cccc(OC)c2)CCN(Cc2csc(C(C)=O)c2)CC1 | -41.1%
49 | CN(C)S(=O)(=O)N(CC(=O)Nc1ccc2ccccc2c1)c1ccccc1 | 8.45%
50 | CCOc1cc(CN2CCN(c3ncccn3)CC2)ccc1OC | -4.8%
51 | CC1CC2=C(C(=O)O1)C(c1ccc(Cl)cc1)Nc1ccccc1N2 (stereo not shown) | -6.21%
52 | Cc1cccc(OCC(O)CN2C(C)(C)CC(O)CC2(C)C)c1 (stereo not shown) | -33.2%
53 | CCCSc1nc(N)c(C#N)c(-c2ccc(C)cc2)c1C#N | 15.7%
54 | CCOC(=O)C(CSCc1ccccc1)NC(=O)OC(C)(C)C (stereo not shown) | -14.8%
55 | COCC(C)N1CCC(Oc2cccc(C(=O)NCCc3ccccc3)c2)CC1 (stereo not shown) | -66.3%
